In PubChem BioAssay (EPA / NIEHS) one finds outcome and AC50 data, which are given here for 4 compounds.

Where a structure was tested more than once in an assay, its records may differ in their call. The source made the active and inactive calls. How the source made its calls: active means hit-call score of the fitted dose curve at least 0.9, where 1 is the maximum; inactive means score below 0.9.

Read-out in assay [1]: urokinase plasminogen activator (uPA), PLAU (gene 5328)
As to the kind of experiment: BSK_KF3CT_uPA: BioMAP Diversity Plus: KF3CT Assay for urokinase plasminogen activator (uPA) Biomarker Activity (AID 2283075). Particulars: primary human keratinocytes with fibroblasts; actives raise or lower the signal. An outline of the steps:
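ELISA read-out of uPA 24 h after dosing human skin keratinocytes co-cultured with foreskin fibroblasts. Signal change fitted both ways relative to DMSO; sulforhodamine B on parallel cultures marks overt cytotoxicity.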

Read-out in assay [2]: CD40, CD40 (gene 958)
As to the kind of experiment: BSK_LPS_CD40: BioMAP Diversity Plus: LPS Assay for CD40 Biomarker Activity (AID 2283076). Particulars: primary human HUVEC with PBMC; actives raise or lower the signal. An outline of the steps: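 Primary human umbilical vein endothelial cells co-cultured with peripheral blood mononuclear cells, LPS-stimulated, were dosed with chemical and read 24 h later. CD40 levels were measured by ELISA and fitted bidirectionally against DMSO as negative control and baseline.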

Read-out in assay [3]: E-selectin (Homo sapiens) (UniProt P16581)
As to the kind of experiment: BSK_LPS_Eselectin: BioMAP Diversity Plus: LPS Assay for Eselectin Biomarker Activity (AID 2283077). To be noted: primary human HUVEC with PBMC; actives raise or lower the signal. The method in brief:
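Human umbilical vein endothelial cells co-cultured with peripheral blood mononuclear cells under LPS stimulation; E-selectin measured by ELISA 24 h after chemical dosing. Activity fitted bidirectionally against DMSO as negative control and baseline.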

Read-out in assay [4]: Interleukin-8 (IL8), CXCL8 (gene 3576)
As to the kind of experiment: BSK_LPS_IL8: BioMAP Diversity Plus: LPS Assay for Interleukin-8 (IL8) Biomarker Activity (AID 2283078). To be noted: primary human HUVEC with PBMC; actives raise or lower the signal. The method in brief:
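Human umbilical vein endothelial cells co-cultured with PBMC were stimulated with LPS; IL-8 levels were measured by ELISA 24 h after chemical dosing. Activity was fitted bidirectionally against DMSO as negative control and baseline.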

Assay [5] can be described thus: BSK_LPS_SRB: Viability Assessment in the BioMAP Diversity Plus: LPS Assay (AID 2283079).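 Further: total protein by sulforhodamine B absorbance as a cytotoxicity measure; measured one day after compound addition.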 Particulars: primary human HUVEC with PBMC. The method in brief: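 Human umbilical vein endothelial cells co-cultured with PBMC (LPS system) were dosed for 24 h. Total protein was stained with 0.1% sulforhodamine B after 10% TCA fixation, read at 560 nm, and fitted bidirectionally against DMSO baseline.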

Read-out in assay [6]: Interleukin-1 alpha (IL1a), IL1A (gene 3552)
As to the kind of experiment: BSK_LPS_IL1a: BioMAP Diversity Plus: LPS Assay for Interleukin-1 alpha (IL1a) Biomarker Activity (AID 2283080). Particulars: primary human HUVEC with PBMC; actives raise or lower the signal. An outline of the steps:
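Human umbilical vein endothelial cells co-cultured with peripheral blood mononuclear cells were LPS-stimulated and exposed to test chemicals for 24 h. IL-1 alpha was quantified by ELISA, with bidirectional curve fitting against DMSO as the negative control and baseline.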

Read-out in assay [7]: Monocyte Chemoattractant Protein-1 (MCP1), CCL2 (gene 6347)
As to the kind of experiment: BSK_LPS_MCP1: BioMAP Diversity Plus: LPS Assay for Monocyte Chemoattractant Protein-1 (MCP1) Biomarker Activity (AID 2283081).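 On AC50: co-culture stimulated with LPS; secreted MCP-1 protein quantified by ELISA in culture supernatant.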 Particulars: primary human HUVEC with PBMC; actives raise or lower the signal. The method in brief: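 HUVEC plus PBMC co-culture (human primary cells, LPS system) exposed to test chemical for 24 h; MCP-1 measured by ELISA. Bidirectional curve fitting against DMSO baseline; parallel SRB total-protein staining flags overt cytotoxicity.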

The nature of assay [8]: BSK_LPS_PGE2: BioMAP Diversity Plus: LPS Assay for Prostaglandin E2 (PGE2) Biomarker Activity (AID 2283082).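 On AC50: secreted prostaglandin E2 measured by ELISA in LPS-stimulated co-culture.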 To be noted: primary human HUVEC with PBMC; actives raise or lower the signal. The method in brief:
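Primary human endothelial cells and blood mononuclear cells, co-cultured with LPS, receive test chemical; PGE2 ELISA follows at 24 h, with SRB-stained parallel cultures flagging cytotoxicity.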

Read-out in assay [9]: Macrophage colony-stimulating factor (MCSF), CSF1 (gene 1435)
Description: BSK_LPS_MCSF: BioMAP Diversity Plus: LPS Assay for Macrophage colony-stimulating factor (MCSF) Biomarker Activity (AID 2283083). Particulars: primary human HUVEC with PBMC; actives raise or lower the signal. The method in brief: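 Human umbilical vein endothelial cells co-cultured with peripheral blood mononuclear cells were exposed to compound for 24 h. M-CSF levels were measured by ELISA, and bidirectional curve fitting used DMSO as the negative control and baseline.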

Read-out in assay [10]: Tissue Factor, F3 (gene 2152)
Description: BSK_LPS_TissueFactor: BioMAP Diversity Plus: LPS Assay for Tissue Factor Biomarker Activity (AID 2283084). To be noted: primary human HUVEC with PBMC; actives raise or lower the signal. The method in brief: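 Human umbilical vein endothelial cells co-cultured with peripheral blood mononuclear cells were dosed and stimulated with LPS. Cell-surface CD142 was quantified by ELISA at 24 h. Activity was fitted bidirectionally against DMSO baseline.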

Read-out in assay [11]: Tumor necrosis factor (Homo sapiens) (UniProt P01375)
As to the kind of experiment: BSK_LPS_TNFa: BioMAP Diversity Plus: LPS Assay for Tumour Necrosis Factor alpha (TNFa) Biomarker Activity (AID 2283085).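 On AC50: TNFa protein level quantified by ELISA in the co-culture.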 To be noted: primary human HUVEC with PBMC; actives raise or lower the signal. The method in brief:
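ELISA-based TNFa endpoint in a human endothelial–PBMC co-culture sampled 24 h post-exposure. Curves were fitted in both directions using DMSO as baseline of activity.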

Read-out in assay [12]: Vascular cell adhesion molecule 1 (VCAM1), VCAM1 (gene 7412)
Description: BSK_LPS_VCAM1: BioMAP Diversity Plus: LPS Assay for Vascular cell adhesion molecule 1 (VCAM1) Biomarker Activity (AID 2283086). Particulars: primary human HUVEC with PBMC; actives raise or lower the signal. An outline of the steps: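 Measured by ELISA: VCAM-1 in LPS-activated HUVEC/PBMC co-cultures 24 h after treatment. Values reflect bidirectional fitting with DMSO as baseline.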

Read-out in a further assay: CD38, CD38 (gene 952)
Description: BSK_SAg_CD38: BioMAP Diversity Plus: SAg Assay for CD38 Biomarker Activity (AID 2283087). To be noted: primary human HUVEC with PBMC; actives raise or lower the signal. An outline of the steps:
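Measures CD38 on a human endothelial/PBMC co-culture driven by SEB and TSST-1, 24 h after compound exposure, using ELISA with fluorescence detection; DMSO defines baseline for bidirectional curve fitting.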

Read-out in assay [13]: CD40, CD40 (gene 958)
As to the kind of experiment: BSK_SAg_CD40: BioMAP Diversity Plus: SAg Assay for CD40 Biomarker Activity (AID 2283088). Particulars: primary human HUVEC with PBMC; actives raise or lower the signal. An outline of the steps: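 Human umbilical vein endothelial cells co-cultured with PBMC; CD40 levels measured by ELISA with fluorescence read-out 24 h after chemical dosing. Gain or loss of signal fitted bidirectionally against DMSO baseline.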

Read-out in assay [14]: Monocyte Chemoattractant Protein-1 (MCP1), CCL2 (gene 6347)
Description: BSK_SAg_MCP1: BioMAP Diversity Plus: SAg Assay for Monocyte Chemoattractant Protein-1 (MCP1) Biomarker Activity (AID 2283090). Particulars: primary human HUVEC with PBMC; actives raise or lower the signal. An outline of the steps: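 Values derive from bidirectional fitting of ELISA-measured MCP1 against DMSO controls. Readings were taken 24 h after dosing human vascular endothelial cells co-cultured with peripheral blood mononuclear cells under superantigen stimulation.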

Read-out in assay [15]: E-selectin (Homo sapiens) (UniProt P16581)
Description: BSK_SAg_Eselectin: BioMAP Diversity Plus: SAg Assay for Eselectin Biomarker Activity (AID 2283091). To be noted: primary human HUVEC with PBMC; actives raise or lower the signal. The method in brief: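 HUVEC co-cultured with PBMC, compound dosed then read at 24 h; E-selectin measured by ELISA. Activity fitted bidirectionally against DMSO as negative control and baseline.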

Read-out in assay [16]: Monokine induced gamma interferon (MIG), CXCL9 (gene 4283)
As to the kind of experiment: BSK_SAg_MIG: BioMAP Diversity Plus: SAg Assay for Monokine induced gamma interferon (MIG) Biomarker Activity (AID 2283092). Particulars: primary human HUVEC with PBMC; actives raise or lower the signal. An outline of the steps:
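HUVEC plus human PBMC co-culture, chemicals dosed and MIG (CXCL9) quantified by ELISA at 24 h. Bidirectional curve fitting against DMSO as negative control and baseline, so both gain and loss of signal count as activity.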

The nature of assay [17]: BSK_SAg_PBMCCytotoxicity: PBMC Cytotoxicity Assessment in the BioMAP Diversity Plus: SAg Assay (AID 2283093).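 Further: PBMC viability measured as Alamar Blue reduction fluorescence at 546/580 nm; fitted both ways against DMSO so a hit may be loss or gain of signal.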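 On AC50: PBMC superantigen activated with SEB plus TSST-1 one hour after compound addition.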 To be noted: primary human HUVEC with PBMC. An outline of the steps: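 Alamar Blue reduction (6 h, ex/em 546/580 nm) read after 90 h culture of PBMC pre-dosed 1 h then stimulated with SEB plus TSST-1, 20 ng/mL each. Gain or loss of signal fitted relative to DMSO.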

Read-out in assay [18]: Interleukin-8 (IL8), CXCL8 (gene 3576)
Description: BSK_SAg_IL8: BioMAP Diversity Plus: SAg Assay for Interleukin-8 (IL8) Biomarker Activity (AID 2283094). To be noted: primary human HUVEC with PBMC; actives raise or lower the signal. An outline of the steps: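 Primary human endothelial cells with PBMC, exposed 24 h; IL-8 determined by ELISA, analysed bidirectionally relative to DMSO.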

Assay [19] is described as follows: BSK_SAg_Proliferation: Cell Proliferation Assessment in the BioMAP Diversity Plus: SAg Assay (AID 2283095).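 Further: relative cell number as total protein by SRB absorbance in sub-confluent culture.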 To be noted: primary human HUVEC with PBMC. An outline of the steps: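 A human primary co-culture of umbilical vein endothelium and blood mononuclear cells receives compound; relative cell number is quantified at 96 h by SRB staining and 560 nm absorbance, with DMSO-referenced bidirectional curve fitting.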

Sequence of Tumor necrosis factor (Homo sapiens) (P01375 whole entry, looked up): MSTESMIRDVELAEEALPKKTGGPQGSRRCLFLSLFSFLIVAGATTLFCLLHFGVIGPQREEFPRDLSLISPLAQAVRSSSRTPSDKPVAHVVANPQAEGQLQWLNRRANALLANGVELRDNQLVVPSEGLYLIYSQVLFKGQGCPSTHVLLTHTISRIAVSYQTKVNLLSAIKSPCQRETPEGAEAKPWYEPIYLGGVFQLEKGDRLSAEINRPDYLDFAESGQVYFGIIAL
Sequence of E-selectin (Homo sapiens) (P16581 whole entry, looked up): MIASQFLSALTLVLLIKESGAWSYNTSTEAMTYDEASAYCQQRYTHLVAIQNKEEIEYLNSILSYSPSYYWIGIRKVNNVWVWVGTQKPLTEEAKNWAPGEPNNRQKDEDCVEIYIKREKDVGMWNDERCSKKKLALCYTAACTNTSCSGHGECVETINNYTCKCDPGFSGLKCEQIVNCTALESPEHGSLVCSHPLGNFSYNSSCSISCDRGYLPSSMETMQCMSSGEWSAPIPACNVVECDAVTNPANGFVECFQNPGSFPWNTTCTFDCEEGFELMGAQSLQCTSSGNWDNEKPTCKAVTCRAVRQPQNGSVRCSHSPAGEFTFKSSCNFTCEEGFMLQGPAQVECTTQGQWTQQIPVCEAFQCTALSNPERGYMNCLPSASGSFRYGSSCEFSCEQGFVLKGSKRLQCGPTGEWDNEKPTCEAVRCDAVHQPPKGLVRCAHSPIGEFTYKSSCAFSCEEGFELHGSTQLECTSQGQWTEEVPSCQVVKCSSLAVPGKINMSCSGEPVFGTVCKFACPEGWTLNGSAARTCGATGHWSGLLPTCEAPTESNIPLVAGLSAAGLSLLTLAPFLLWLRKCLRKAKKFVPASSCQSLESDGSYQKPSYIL

Usually AC50 stands for the concentration giving half of the maximal activity seen. For `c1ccc2c(c1)ccc1cc3c(ccc4ccccc43)cc12`, the outcome was “inactive” in assay [1]; “inactive” with CD40, CD40 (gene 958) [2]; “inactive” in assay [3]; “inactive” in assay [4]; “inactive” in assay [5]; “inactive” in [6]. For the same compound, the outcome in [7], in [8], in assay [9], in assay [10], in assay [11] and in [12] was inactive. The outcome with CD38, CD38 (gene 952) was “inactive”; with CD40, CD40 (gene 958) [13], “inactive”; in assay [14], “inactive”; in [15] it was “inactive”; in assay [16], “inactive”; in assay [17], “inactive”. Besides, the outcome in assay [18] and in assay [19] was inactive. Further, the half-maximal activity concentration (AC50) was 1.84 µM (active) in [4] and 0.0342 µM (active) in [10].

For `C/C=C\C/C=C/CCCCCCCCOC(C)=O`, the outcome in assay [1], in assay [5], in assay [14], in assay [16] and in assay [18] was inactive. The AC50 with CD40, CD40 (gene 958) [2] was 20 µM (active); in assay [3], 30.9 µM (active); in assay [4] it was 34 µM (active); in assay [6] it was 35.1 µM (active); in [7], 30.5 µM (active); in assay [8] it was 35.5 µM (active). The half-maximal activity concentration (AC50) in assay [9] was 24.7 µM (active); in assay [10] it was 30.4 µM (active); in [11], 32.4 µM (active); in [12], 26.2 µM (active); with CD38, CD38 (gene 952), 32.1 µM (active); with CD40, CD40 (gene 958) [13], 20 µM (active). For the same compound, the values for the AC50 in assay [15], in [17] and in assay [19] were 29.5 µM (active), 24.3 µM (active) and 26.7 µM (active), respectively.

As for `CCCCC(CC)COC(=O)c1ccccc1O` (configuration not stated), the result in assay [1], in assay [3], in assay [4], in [5], in [6] and in [7] was inactive. Further, the outcome is “inactive” in assay [8]; “inactive” in assay [9]; “inactive” in [10]; “inactive” in assay [11]; “inactive” with CD38, CD38 (gene 952); “inactive” with CD40, CD40 (gene 958) [13]. Besides, the result in assay [14], in [15], in assay [16] and in [18] was inactive. In addition, the AC50 is 18.6 µM (active) with CD40, CD40 (gene 958) [2]; 10 µM (active) in [12]; 18.4 µM (active) in assay [17]; 17.8 µM (active) in [19].

Take `CC1OC1C1CCC2(C)OC2C1` (configuration not stated): the outcome in [1] was “inactive”; in the assay with CD40, CD40 (gene 958) [2], “inactive”; in assay [3], “inactive”; in assay [4], “inactive”; in [5], “inactive”; in [6], “inactive”. The result in assay [7], in [8], in assay [9], in [10], in [11] and in assay [12] was inactive. The outcome is “inactive” with CD38, CD38 (gene 952); “inactive” with CD40, CD40 (gene 958) [13]; “inactive” in assay [14]; “inactive” in assay [15]; “inactive” in assay [16]; “inactive” in [17]. The result in assay [18] and in assay [19] was inactive.
